Results reported in PubChem BioAssay (EPA / NIEHS).
Active and inactive are the calls of the source. The calls were made as follows: active = hit-call score of the fitted dose curve at least 0.9, where 1 is the maximum; inactive = score below 0.9.

These molecules were tested against Heat shock factor protein 1 (Homo sapiens) (UniProt Q00613) (assay: ATG_HSE_CIS: Attagene CIS-FACTORIAL HepG2 Assay for human Heat Shock Transcription Factor 1 (HSE) (AID 2282953)). Conditions: HepG2 HSE cis-reporter, Attagene RNA transcription; actives raise or lower the signal.
Chain of Heat shock factor protein 1 (Homo sapiens) (Q00613 whole entry, looked up): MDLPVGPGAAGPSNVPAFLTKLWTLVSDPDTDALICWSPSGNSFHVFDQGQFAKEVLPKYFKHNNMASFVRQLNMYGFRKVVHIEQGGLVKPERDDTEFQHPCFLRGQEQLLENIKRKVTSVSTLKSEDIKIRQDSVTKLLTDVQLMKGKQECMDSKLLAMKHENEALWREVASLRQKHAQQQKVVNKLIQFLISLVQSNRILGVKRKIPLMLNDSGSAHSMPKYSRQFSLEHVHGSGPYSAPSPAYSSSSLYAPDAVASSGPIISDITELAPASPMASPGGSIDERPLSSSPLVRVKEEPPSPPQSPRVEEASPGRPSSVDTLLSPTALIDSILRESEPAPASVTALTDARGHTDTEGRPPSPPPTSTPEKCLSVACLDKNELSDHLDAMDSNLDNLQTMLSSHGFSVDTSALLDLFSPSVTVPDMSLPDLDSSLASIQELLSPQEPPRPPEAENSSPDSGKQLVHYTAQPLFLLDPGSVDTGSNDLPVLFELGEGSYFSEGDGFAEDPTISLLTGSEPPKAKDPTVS
Protocol: ATG_CIS is a cell-based, multiplexed-readout assay that uses HepG2, a human liver cell line, with measurements taken at 24 hours after chemical dosing in a 24-well plate.ATG_HSE_CIS is one of 52 assay component(s) measured or calculated from the ATG_CIS assay. It is designed to make measurements of mRNA induction, a form of inducible reporter, as detected with fluorescence intensity signals by Reverse transcription polymerase chain reaction (RT-PCR) and Capillary electrophoresis technology.Data from the assay component ATG_HSE_CIS was analyzed into 1 assay endpoint. This assay endpoint, ATG_HSE_CIS, was analyzed with bidirectional fitting relative to DMSO as the negative control and baseline of activity. Using a type of inducible reporter, measures of mRNA for gain or loss-of-signal activity can be used to understand the reporter gene at the transcription factor-level as they relate to the gene HSF1. Furthermore, this assay endpoint can be referred to as a primary readout, because this assay has produced multiple assay endpoints where this one serves a reporter gene function. To generalize the intended target to other relatable targets, this assay endpoint is annotated to the dna binding intended target family, where the subfamily is heat shock protein.
Human liver HepG2 cells are transiently transfected with multiple reporter transcription units (MRTUs) in 6-well plates using FuGene 6 reagent (Roche; 3 ml FuGene/1 mg DNA). The MRTU constructs are regulated by a cis-regulating element (promoter). […] A major difference between the CIS and TRANS system is that in CIS activities of endogenous TFs are measured, whereas the TRANS assay evaluates changes in activities of exogenous, chimeric NR-Gal4 proteins. […] At the end of 24 hour incubation, total RNA was isolated using TriZol reagent (Invitrogen). The isolated RNA is then reverse-transcribed using oligo(dT) primer and Mo-MLV reverse transcriptase (Invitrogen) with DNAse I (Ambion) treatment for 30 min. The one-tenth of the produced cDNA was amplified by PCR using Taq DNA polymerase (Invitrogen) and two reporter sequence-specific primers. The PCR products were fluorescently labeled by primer extension with 6-arboxyfluorescein (6-FAM) 5'-labeled reporter sequence-specific primer (2 min at 95 C, 20 s at 68 C and 10 min at 72 C) and these products were digested with 5U of HpaI (New England Biolabs) for 2h at 37 C. The fragments were purified using Qiaquick PCR columns (Qiagen), analyzed on an ABI 3130xL genetic analyzer (Applied Biosystems) with peak positions identified by using a set of X-rhodamine (ROX)-labeled MapMarker1000 molecular weight standards (BioVentures). The raw capillary electrophoresis data was processed using Attagraph software (Attagene).
In the case of `OC(Cn1cncn1)(Cn1cncn1)c1ccc(F)cc1F`, the outcome was “inactive”. In the case of `OC[C@H]1O[C@@](CO)(O[C@H]2O[C@H](CO)[C@@H](O)[C@H](O)[C@H]2O)[C@@H](O)[C@@H]1O`, the outcome was “inactive”. In the case of `FC(F)=C(F)C(F)(F)C(F)(F)C(F)(F)C(F)(F)C(F)(F)C(F)(F)F`, the outcome was “inactive”. With `NC(=O)NN=Cc1ccc([N+](=O)[O-])o1` the outcome was “inactive”. In the case of `O=C(O)c1cccc(C[C@@H]2COc3ccc(OCc4nc5cc(F)ccc5s4)cc3[C@@H]2O)c1`, the AC50 was 168 µM (active). With `CCCCC(CC)C(=O)OCCOCCOCCOC(=O)C(CC)CCCC` (stereo not given) the outcome was “inactive”. In the case of `Cc1ncc([C@@H](CCCCCCc2ccc3c(n2)NCCC3)CC(=O)O)cn1`, the outcome was “inactive”. With `CCc1cccc(CC)c1N` the outcome was “inactive”. `O=S(=O)(O)c1ccc(N=Nc2c(O)ccc3cc(S(=O)(=O)O)ccc23)cc1` was tested, and the outcome was “inactive”. With `S=P(N1CC1)(N1CC1)N1CC1` the outcome was “inactive”. `O=C(Cl)C(F)(F)C(F)(F)C(F)(F)C(=O)Cl` was tested, and the outcome was “inactive”. `C[C@@H](Oc1ccc(CNC(=O)c2cccnc2Oc2ccc3c(c2)OCO3)c(F)c1)C(=O)O` was tested, and the outcome was “inactive”. With `OCCNCCO` the outcome was “inactive”. In the case of `CCCOc1ccc(S(=O)(=O)N2CCN(CC)CC2)cc1-c1nc2c(CC)n(Cc3ccccn3)nc2c(=O)[nH]1`, the outcome was “inactive”. With `Cn1c(=O)c2[nH]cnc2n(C)c1=O` the outcome was “inactive”. In the case of `CC[C@H](C)C(=O)O[C@H]1C[C@H](O)C=C2C=C[C@H](C)[C@H](CC[C@@H](O)C[C@@H](O)CC(=O)O)[C@H]21`, the outcome was “inactive”. In the case of `OCCC(F)(F)C(F)(F)C(F)(F)C(F)(F)F`, the outcome was “inactive”. `O=S1(=O)CCCO1` was tested, and the outcome was “inactive”. For `CCN(CC)C(=S)SSC(=S)N(CC)CC`, the AC50 was 111 µM (active). With `Cc1ccc(S(=O)(=O)NC(=O)NN2CCCCCC2)cc1` the outcome was “inactive”. `CCCCCOC(C)=O` was tested, and the outcome was “inactive”. For `CCCCCCOC(=O)CC(CC(=O)OCCCCCC)(OC(=O)CCC)C(=O)OCCCCCC`, the outcome was “inactive”. With `C[Si](C)(C)C(F)(F)C(F)(F)C(F)(F)F` the outcome was “inactive”. `OCc1ccccc1` was tested, and the outcome was “inactive”. `CC(=O)c1ccccc1` was tested, and the outcome was “inactive”. With `CCn1nc(C)c2c1C(=O)NCC(c1ccc(O)cc1)=N2` the outcome was “inactive”. In the case of `FC(F)C(F)(F)COCC1CO1` (stereo not given), the outcome was “inactive”. In the case of `COCc1nnc(-c2ccc[n+]([O-])c2)n1-c1c(Cl)c(Cl)cc2[nH]c(=O)c(=O)[nH]c12`, the outcome was “inactive”. With `COc1cc(C(C)C)c2c(c1)S(=O)(=O)N(COc1cc(=O)n3cccc(OCCN4CCCCC4)c3n1)C2=O` the AC50 was 2.75 µM (active). `NC(=O)N1c2ccccc2C=Cc2ccccc21` was tested, and the outcome was “inactive”. For `CCc1ccc(O)c(C(C)(C)C)c1`, the outcome was “inactive”. `CCCC(CCC)C(=O)O` was tested, and the outcome was “inactive”. In the case of `O=C(O)[C@H](O)[C@@H](O)C(=O)O`, the outcome was “inactive”. For `Cn1cc[nH]c1=S`, the outcome was “inactive”. `NC(=O)N(O)[C@@H]1COc2cc(OCc3ccccc3)ccc21` was tested, and the outcome was “inactive”. In the case of `CCOC(N)=O`, the outcome was “inactive”. With `COS(C)(=O)=O` the outcome was “inactive”. For `CCCCCCCCCCCCCCO`, the AC50 was 117 µM (active). With `C=CN1CCCC1=O` the outcome was “inactive”. For `O=C(NO)C1(NS(=O)(=O)c2ccc(Oc3ccc(F)cc3)cc2)CCOCC1`, the outcome was “inactive”.
